Bioassay records deposited in PubChem BioAssay by several laboratories.
BH1578 lux ind – quorum light induction in luxS cqsA deficient V. cholerae | V. cholerae BH1578 lux reporter, luminescence, 6 h | actives 0.16% (n = 350,000) | AID 588436 | activation, % at 18.7 µM; in the data active = activation mostly above about 9.7%, no sharp cut-off
PrPC TRFRET – reduces human prion protein on the cell surface. cell surface PrPC, TR-FRET read-out. inhibition, % at 13.8 µM. actives 0.43% (n = 370,000); in the data active = inhibition above about 24%; also: 0% = median of the test wells and 100% = reference compound wells
CCHF vOTU inh-1 – blocks the CCHF virus ovarian tumor domain protease; CCHFV vOTU protease, Pep-AMC fluorescence; inhibition, % at 11.5 µM; actives 0.55% (n = 370,000); AID 651958; also: 0% = vehicle wells with enzyme and 100% = no enzyme wells
Y pestis TopoI – blocks Yersinia pestis topoisomerase I activity; Y. pestis Topo-I cleavage product accumulation, plate reader; activity, % at 10 µM; actives 0.064% (n = 360,000); AID 504884; in the data active = activity above about 50%, passing the limit was not always enough
CCHF vOTU inh-2 – confirmation of CCHF virus vOTU protease inhibitors. shares compounds with CCHF vOTU inh-1. actives 17% (n = 1,900). inhibition, % at 11.5 µM. Recombinant CCHFV vOTU, Pep-AMC fluorescence
Starred values were filed as active, the others as inactive; i = inactive; x = not tested or not shown. Hits are enriched below; roughly 1.1% of the tested compounds scored in any of these assays. Rule as the data show it, unless noted: active = inhibition above about 30%; inactive = the rest.

SMILES	BH1578 lux ind	PrPC TRFRET	CCHF vOTU inh-1	Y pestis TopoI	CCHF vOTU inh-2
O=c1[nH]nc(CNc2ccc(O)cc2)c2ccccc12	-4.8	-6.8	53.1*	-8.1	-16.1
NC(=O)C1CCN(C2=C(NS(=O)(=O)c3ccc(Br)cc3)C(=O)c3ccccc3C2=O)CC1	0.0	-59.0	38.9*	2.1	-2.0
CCCCCN1CCCCC(NC(=O)c2ccc(C)cc2)C1=O (stereo not drawn)	x	-6.7	2.4	x	x
Cc1ccccc1OCCCCc1c(C)n[nH]c1C	-1.4	13.1	5.5	20.0	x
COCOCCn1cc(CN2CCS(=O)(=O)N(Cc3ccc(-c4ccc(Cl)cc4)cc3)C(C)C2=O)nn1 (stereo not drawn)	-1.1	-10.3	-3.2	45.1	x
CC(C)N1CC(C(=O)Nc2ccc(S(=O)(=O)N3CCCCC3)cc2)CC1=O (stereo not drawn)	-0.4	3.3	-3.7	1.2	x
Cc1cc(C)cc(N(CC(=O)Nc2ccc(C(F)(F)F)cc2)S(=O)(=O)c2c(C)[nH]c(=O)[nH]c2=O)c1	-0.3	-10.6	33.3*	25.0	-12.8
Cc1cccc(NS(=O)(=O)c2ccc3[nH]c(=O)cc(C(=O)OC(C)C(=O)Nc4ccc([N+](=O)[O-])cc4)c3c2)c1 (stereo not drawn)	i	-13.0	34.4*	-25.5	-9.6
O=C(O)c1ccccc1Nc1cc(Cl)c2nonc2c1[N+](=O)[O-]	2.2	-23.2	16.8	-0.7	x
CC(C)CN1C=C2C(=O)C(C)(OC(=O)C3CCCC3)C(=O)C=C2C=C1c1ccsc1 (stereo not drawn)	i	-2.9	4.1	0.8	x
Cc1ccc(S(=O)(=O)N2C(c3ccc(Cl)c(Cl)c3)CC=C(C(=O)O)C2c2ccc(Cl)cc2)cc1 (stereo not drawn)	x	-4.7	35.2*	x	16.1
CC(=O)Nc1ccc(S(=O)(=O)/N=C2\C(=O)c3ccccc3C([O-])=C2n2cc[n+](-c3ccccn3)c2)cc1	3.7	-34.6	67.8*	-3.4	58.1*
COc1ccccc1-c1nc(S(=O)(=O)c2ccccc2)c(N2CCCCC2)o1	-5.6	3.5	2.8	7.9	x
COc1ccc(CNc2nccn3ccnc23)cc1	-0.9	9.2	5.4	-3.7	x
O=C(Cc1ccc(NC(=O)C2CCCN(C(=O)c3ccccc3)C2)cc1)Nc1cccc(C(=O)N2CCCCC2)c1 (stereo not drawn)	x	1.6	32.3*	x	-20.8
CCc1ccc(C(O)c2ncc(-c3ccccc3C)[nH]2)cc1 (stereo not drawn)	-4.0	-4.1	20.4	-5.3	x
O=C(CSc1nc(=O)n(CCN2CCOCC2)c2c1CCCC2)Nc1ccccc1Cl	-0.5	4.5	1.6	8.6	x
CC(C)(C)N(Cc1nc(-c2ccccc2)no1)C(=O)c1ccc2c(c1)OCO2	-0.5	0.0	29.8*	37.2	-8.7
O=C1c2ccccc2C(=O)N1Cc1cccnc1	-1.0	7.5	16.6	0.2	x
CCc1ccc(OCC(=O)NC(NC(=S)Nc2ccccc2C)C(Cl)(Cl)Cl)cc1 (stereo not drawn)	-0.6	-2.1	29.8*	1.8	-23.8
CC1(C(=O)NCc2cccc(C(F)(F)F)c2)CCN1CCc1ccccc1 (stereo not drawn)	i	-7.6	31.5*	17.7	2.8
COc1cccc(NP(=O)(Oc2ccccc2)Oc2ccccc2)c1	i	17.0	29.9*	-0.1	5.1
CN(C)c1cccc2c1c(NS(=O)(=O)c1cn(C)cn1)nn2C	-1.9	6.0	52.0*	18.6	50.3*
CCCCCc1c(-c2ccccc2OC)ncn1CCc1ccccc1OC	x	12.5	23.1	x	x
CCOc1ccc(C(=O)C(C)OC(=O)C2CCN(c3ccc(C(F)(F)F)cn3)CC2)cc1 (stereo not drawn)	-1.2	7.5	35.1*	24.9	9.9
SMILES	BH1578 lux ind	PrPC TRFRET	CCHF vOTU inh-1	Y pestis TopoI	CCHF vOTU inh-2
Cc1cc(C)c(CN2CCN(C(=O)CC[C@H]3O[C@@H](n4cnc5c(NC(=O)c6ccccc6)ncnc54)[C@H](O)[C@@H]3O)CC2)c(C)c1	x	3.9	5.7	x	x
CC(C)(C)NC(=S)Nc1cccc(C(F)(F)F)c1	-0.1	2.1	-5.7	0.9	x
COc1ccc(-c2csc(NC(=O)[C@H](C)N3C(=O)C4CC=CCC4C3=O)n2)cc1OC (stereo partly drawn)	2.9	-4.9	5.6	-5.3	x
C[C@H]1[C@H](OC(=O)CCC(=O)NCc2ccc(C(=O)O)cc2)O[C@@H]2O[C@@]3(C)CC[C@H]4[C@H](C)CC[C@@H]1C24OO3	0.0	x	x	4.1	x
O=C(CSc1ncnc2ccccc12)NC1CCS(=O)(=O)C1 (stereo not drawn)	1.2	9.6	-3.5	-0.4	x
Cc1cc(=O)n2c3c(c4c(cc13)c(CN(C)C)cc(=O)n4C)OC2	i	39.8*	90.1*	-5.1	51.0*
CCOC(=O)C(=CNc1cc(C)nn1-c1ccc(C)cc1)C(=O)OCC	i	4.7	29.9*	2.1	-10.6
CCOC(=O)c1sc(NC(=O)c2ccc(Br)o2)cc1C	1.1	7.1	30.6*	-5.1	-3.9
Cc1ccc(NC(=O)c2ccc(Cl)c(N3C(=O)CCC3=O)c2)cc1	1.2	-1.7	18.0	-4.7	x
CCS/C(N)=N/N=C/c1cc(C)ccc1O	-12.5	-5.3	11.8	-5.2	x
CCOc1cc(/C=C2\C(=O)N(CCC#N)N=C2C)ccc1OCC(N)=O	-0.4	2.9	43.7*	0.5	-24.4
CCCCNC(=O)C(=O)NCc1ccncc1	-1.2	-1.3	-9.0	-1.1	x
